The source of these data is ChEMBL document CHEMBL1157539, “Thousands of chemical starting points for antimalarial lead identification” (Nature, 2010).

Common to all, as to assay type: functional
The test system of test [1] is Plasmodium falciparum. Put plainly: GSK_TCMDC: Inhibition of Plasmodium falciparum 3D7 in whole red blood cells, using parasite LDH activity as an index of growth. Test compounds present at 2uM.
In test [2] the test system is Plasmodium falciparum. Put plainly: GSK_TCMDC: Inhibition of Plasmodium falciparum Dd2 in whole red blood cells, using parasite LDH activity as an index of growth. Test compounds present at 2uM.
For a further test, the system named is HepG2. Put plainly: GSK_TCMDC: Percent inhibition of human HepG2 cell line. Test compounds present at 10uM.

As for `COc1cccc(C(=O)OC2=C3CCC(=O)C3(C)CCC2=O)c1` (stereo unspecified), the values for the Inhibition with Plasmodium falciparum [1], in the test on Plasmodium falciparum [2] and with HepG2 were 93%, 9% and 37%, respectively.

Turning to `OC1CCN(c2cc(-c3ccccn3)nc(-c3ccccn3)n2)CC1`, the Inhibition (in general, the share of the control response that was lost under treatment) in the test with Plasmodium falciparum [1] was found to be 83%; in the test on Plasmodium falciparum [2], 97%; in the test with HepG2, 43%.

Take `CC(C)[C@H](NC(=O)c1c(F)cccc1F)C(=O)Nc1ccc(Cc2nc3ccccc3s2)cc1`: the results for the Inhibition in the test with Plasmodium falciparum [1], with Plasmodium falciparum [2] and in the test on HepG2 were 82%, 72% and 3%, respectively.

Consider `O=S(=O)(ON=C1CCc2ccccc21)c1ccc(Cl)cc1`, for which the Inhibition in the test on Plasmodium falciparum [1] turned out to be 100%; with Plasmodium falciparum [2], 79%; with HepG2, 0%.

Take `Cc1cc(-c2cccc3c(C(=O)N4CCc5cc6nccc(N7CCN8CCC[C@H]8C7)c6cc54)cccc23)cc(C)n1.Cl`: the Inhibition with Plasmodium falciparum [1] is 97%; with Plasmodium falciparum [2], 76%; in the test on HepG2 it was 13%.

For the compound `CCc1cc2c3c(N)nc(N)nc3ccc2n1C(C)CC` (stereo unspecified), the Inhibition is on record as 100% in the test with Plasmodium falciparum [1], 99% with Plasmodium falciparum [2] and 73% in the test on HepG2.

On to `O=C(Nc1ccccc1Cl)c1cc2ccccc2cc1O`, for which the Inhibition in the test on Plasmodium falciparum [1] was 94%; in the test with Plasmodium falciparum [2], 72%; in the test on HepG2, 2%.

With `O=C(O)C(F)(F)F.O=S(=O)(NCCN1CCCC1)c1ccc(-c2cccc(CNCc3ccc(F)cc3)c2)cc1F`, the Inhibition with Plasmodium falciparum [1] is given as 97%; in the test on Plasmodium falciparum [2], 36%; in the test with HepG2, 43%.

For the compound `NC(=O)c1cnc2cc(-c3ccncc3)cc(Nc3ccc(NC(=O)C4CCCCC4)cc3)c2c1`, the Inhibition with Plasmodium falciparum [1] was 98%; in the test with Plasmodium falciparum [2], 99%; in the test with HepG2, 58%.

On to `Cl.N=C(Cc1ccc(Cl)cc1)NCCN1CCCCCC1`, for which the Inhibition in the test with Plasmodium falciparum [1] stood at 93%; with Plasmodium falciparum [2], 94%; in the test with HepG2, 0%.

`C[C@H](CNc1ccnc(Nc2ccc3[nH]c(=O)[nH]c3c2)n1)c1ccccc1`: the Inhibition amounted to 99% in the test on Plasmodium falciparum [1], 2% in the test with Plasmodium falciparum [2] and 50% with HepG2.

Consider `Cc1cccc(CNc2nc(C)cc(N[C@@H](CC(C)C)C(=O)NCc3cccc(F)c3)n2)c1.O=C(O)C(F)(F)F`, for which the Inhibition amounted to 91% in the test with Plasmodium falciparum [1], 32% in the test on Plasmodium falciparum [2] and 13% in the test with HepG2.

`COc1ccc2nccc(N3CCC(SCCNCc4cc5c(cn4)OCCO5)C3)c2n1.Cl` (stereo unspecified): the Inhibition with Plasmodium falciparum [1] was 100%; in the test on Plasmodium falciparum [2], 100%; with HepG2, 30%.

Consider `O=C(NC1CC1)c1cnc(N2CCC(Cc3ccccc3)CC2)c(Cl)c1.O=C(O)C(F)(F)F`, for which the values for the Inhibition in the test on Plasmodium falciparum [1], in the test on Plasmodium falciparum [2] and in the test on HepG2 were 96%, 96% and 10%, respectively.

For `CC(C)CCn1c(Sc2ccc(C#N)c([N+](=O)[O-])c2)nnc1-c1ccc(Cl)cc1`, the Inhibition was 90% in the test with Plasmodium falciparum [1], 39% with Plasmodium falciparum [2] and 25% in the test on HepG2.

For the compound `Cl.c1cc2[nH]c(CCCCCc3nc4cc(C5=N[C@@H]6CCCC[C@@H]6N5)ccc4[nH]3)nc2cc1C1=N[C@@H]2CCCC[C@@H]2N1`, the figures for the Inhibition with Plasmodium falciparum [1], with Plasmodium falciparum [2] and with HepG2 were 96%, 98% and 8%, respectively.

Take `CN1CCCc2ccc(NC(=O)c3ccc(-c4cc(C(F)(F)F)nn4C)s3)cc2C1.O=C(O)C(F)(F)F`: the Inhibition with Plasmodium falciparum [1] worked out at 88%; in the test on Plasmodium falciparum [2], 34%; with HepG2, 16%.

Regarding `CS(=O)(=O)CCNCc1nc(-c2ccc3ncnc(Nc4ccc(OCc5cccc(F)c5)c(Cl)c4)c3c2)cs1.Cl`, the results for the Inhibition in the test with Plasmodium falciparum [1], in the test with Plasmodium falciparum [2] and with HepG2 were 98%, 34% and 8%, respectively.

`Cl.O=S(=O)(c1ccc(OCc2ccc(Cl)cc2)cc1)c1cc2c(cc1OCc1ccccc1)CCN(CC1CC1)CC2`: the Inhibition was found to be 82% in the test with Plasmodium falciparum [1], 0% in the test with Plasmodium falciparum [2] and 19% in the test on HepG2.

Regarding `O=C(NC1CCN(c2ccnc(Nc3ccc(F)cc3)n2)C1)c1cc2ccccc2s1` (stereo unspecified), the Inhibition with Plasmodium falciparum [1] turned out to be 99%; with Plasmodium falciparum [2] it was 80%; with HepG2 it was 6%.

As for `CC(C)N1CCC(N(Cc2ccc(-c3ccc(Cl)cc3)cc2)C(=O)Cn2c(CCc3cccc(F)c3F)cc(=O)c3ccccc32)CC1.O=C(O)C(O)C(O)C(=O)O`, the Inhibition with Plasmodium falciparum [1] is on record as 96%; with Plasmodium falciparum [2], 73%; in the test with HepG2, 62%.

As to `CC(C)NCc1cccc(-c2ccc(NC(=O)c3cccc(C#N)c3)cc2)c1.O=C(O)C(F)(F)F`, the Inhibition in the test on Plasmodium falciparum [1] stood at 100%; in the test with Plasmodium falciparum [2], 95%; in the test on HepG2, 22%.

On to `CCCN(Cc1nnc(-c2cccs2)o1)C(=O)CSc1nnnn1-c1cc(C)cc(C)c1`, for which the results for the Inhibition in the test with Plasmodium falciparum [1], with Plasmodium falciparum [2] and with HepG2 were 92%, 71% and 2%, respectively.

Consider `Cc1cc2[nH]c(-c3ccc(C(=O)NCCCN4CCN(c5cccc(Cl)c5)CC4)s3)nc2cc1Cl`, for which the Inhibition in the test with Plasmodium falciparum [1] came out at 100%; with Plasmodium falciparum [2], 93%; in the test on HepG2, 7%.

Take `Cc1ccc(C(=O)Nc2cccc(CN3CCCN(Cc4ccc(O)cc4)CC3)c2)cc1.O=C(O)C(F)(F)F`: the Inhibition in the test on Plasmodium falciparum [1] was 88%; with Plasmodium falciparum [2], 5%; with HepG2 it was 0%.

As for `CCCO[C@H](C(=O)OC)[C@@H](CC1Cc2ccccc2C1)C(=O)NCCC1=CCCCC1`, the Inhibition worked out at 93% in the test on Plasmodium falciparum [1], 57% in the test on Plasmodium falciparum [2] and 6% in the test with HepG2.

On to `CS(=O)(=O)Nc1ccc2[nH]cc(C3CCN(CC4CCC(NC(=O)/C=C/c5ccc(Cl)c(Cl)c5)CC4)CC3)c2n1` (stereo unspecified), for which the results for the Inhibition in the test on Plasmodium falciparum [1], in the test on Plasmodium falciparum [2] and in the test with HepG2 were 99%, 10% and 2%, respectively.
